The text below walks through data of the supplement of paper PMC10849652.

Common to all, as to assay: log2 fold change, soluble protein after heating vs DMSO (PISA); higher = thermal stabilisation; K562 lysate, 10 uM; active = over 0.2 and 3.5 SD of the protein, either way, in both replicates (recomputed)
Compound in assay [1]: C1=CC=C(C=C1)[C@H](COC2=CC3=C(C=C2)NC(=O)N3)NC(=O)C4=CC=CN(C4=O)CC5=CC(=C(C=C5)F)F
The gist of the method:
(§1)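 Quantification was by TMTpro 16plex LC-MS/MS with equalised channel sums, applied to the supernatant after 21,000xg for 90 min. Samples were crude K562 extract at 1 mg/mL protein in PBS pH 7.4 with 1 mM MgCl2, treated with 10 μM compound for 30 min, heated for 3 min across 48°C-58°C, pooled and brought to 0.5% NP-40 at 4°C. Values are log-two fold changes in thermal stability relative to solvent controls, from duplicates.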

Compound in assay [2]: CC1=C(SC2=C1C(=N[C@H](C3=NN=C(N32)C)CC(=O)N)C4=CC=C(C=C4)Cl)C
Summed up:
as §1

Compound in assay [3]: CC1=C2C(=CC=C1)N=C(N(C2=O)C3=CC=CC=C3C)CN4C=NC5=C(N=CN=C54)N
Summed up: as §1

Compound in assay [4]: Cc1sc2c(c1C)C(c1ccc(Cl)cc1)=N[C@@H](CC(=O)OC(C)(C)C)c1nnc(C)n1-2
The gist of the method:
as §1

Compound in assay [5]: c1ccc([C@@H]2C[C@H]2NC2CCNCC2)cc1
Summed up:
as §1

The full data set covers some 8,800 targets. This sample favours those with a hit. About 0.5% of all pairs of compound and target were hits.

UniProt Q14644, sequence (Q14644 whole entry, looked up): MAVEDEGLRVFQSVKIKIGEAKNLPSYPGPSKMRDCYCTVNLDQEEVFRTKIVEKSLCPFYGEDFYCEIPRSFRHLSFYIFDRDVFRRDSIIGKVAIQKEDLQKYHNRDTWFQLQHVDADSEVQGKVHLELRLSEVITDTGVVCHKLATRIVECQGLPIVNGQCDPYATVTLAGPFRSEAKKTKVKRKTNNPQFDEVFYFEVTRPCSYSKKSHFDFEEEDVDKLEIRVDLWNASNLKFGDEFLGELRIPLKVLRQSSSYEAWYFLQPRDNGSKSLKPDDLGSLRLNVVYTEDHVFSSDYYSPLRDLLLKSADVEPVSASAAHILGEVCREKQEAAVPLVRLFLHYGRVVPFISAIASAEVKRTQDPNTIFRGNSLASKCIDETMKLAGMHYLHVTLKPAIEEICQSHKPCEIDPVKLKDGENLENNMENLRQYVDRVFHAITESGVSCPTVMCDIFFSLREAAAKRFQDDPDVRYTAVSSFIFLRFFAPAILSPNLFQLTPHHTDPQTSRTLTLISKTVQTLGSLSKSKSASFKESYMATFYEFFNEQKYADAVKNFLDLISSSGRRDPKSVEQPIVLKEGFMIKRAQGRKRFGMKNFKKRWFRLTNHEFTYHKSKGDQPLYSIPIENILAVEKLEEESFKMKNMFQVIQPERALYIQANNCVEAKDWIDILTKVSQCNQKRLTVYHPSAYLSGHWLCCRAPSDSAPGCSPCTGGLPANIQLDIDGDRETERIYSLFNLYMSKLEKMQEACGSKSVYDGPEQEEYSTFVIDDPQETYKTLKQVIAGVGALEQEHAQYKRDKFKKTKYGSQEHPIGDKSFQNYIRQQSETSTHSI
UniProt Q99643, sequence (Q99643 whole entry, looked up): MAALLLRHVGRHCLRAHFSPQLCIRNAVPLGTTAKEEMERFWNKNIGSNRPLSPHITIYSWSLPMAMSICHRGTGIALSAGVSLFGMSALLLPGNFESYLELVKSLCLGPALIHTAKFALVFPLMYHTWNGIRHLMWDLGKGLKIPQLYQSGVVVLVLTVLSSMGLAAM
UniProt Q13530, sequence (Q13530 whole entry, looked up): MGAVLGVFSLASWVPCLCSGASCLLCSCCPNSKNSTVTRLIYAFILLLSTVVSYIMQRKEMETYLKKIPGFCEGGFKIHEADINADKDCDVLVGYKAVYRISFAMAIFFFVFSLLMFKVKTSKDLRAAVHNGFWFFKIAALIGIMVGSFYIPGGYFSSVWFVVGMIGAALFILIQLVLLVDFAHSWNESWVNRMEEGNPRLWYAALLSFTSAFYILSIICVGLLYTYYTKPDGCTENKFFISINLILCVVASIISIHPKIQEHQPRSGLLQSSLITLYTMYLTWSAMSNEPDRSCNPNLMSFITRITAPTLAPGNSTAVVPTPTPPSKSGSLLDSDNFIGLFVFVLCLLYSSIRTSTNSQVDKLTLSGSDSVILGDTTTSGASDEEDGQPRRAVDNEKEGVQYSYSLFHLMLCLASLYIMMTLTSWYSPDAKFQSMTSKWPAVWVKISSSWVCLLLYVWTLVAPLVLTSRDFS
UniProt P78509, sequence (P78509 whole entry, looked up): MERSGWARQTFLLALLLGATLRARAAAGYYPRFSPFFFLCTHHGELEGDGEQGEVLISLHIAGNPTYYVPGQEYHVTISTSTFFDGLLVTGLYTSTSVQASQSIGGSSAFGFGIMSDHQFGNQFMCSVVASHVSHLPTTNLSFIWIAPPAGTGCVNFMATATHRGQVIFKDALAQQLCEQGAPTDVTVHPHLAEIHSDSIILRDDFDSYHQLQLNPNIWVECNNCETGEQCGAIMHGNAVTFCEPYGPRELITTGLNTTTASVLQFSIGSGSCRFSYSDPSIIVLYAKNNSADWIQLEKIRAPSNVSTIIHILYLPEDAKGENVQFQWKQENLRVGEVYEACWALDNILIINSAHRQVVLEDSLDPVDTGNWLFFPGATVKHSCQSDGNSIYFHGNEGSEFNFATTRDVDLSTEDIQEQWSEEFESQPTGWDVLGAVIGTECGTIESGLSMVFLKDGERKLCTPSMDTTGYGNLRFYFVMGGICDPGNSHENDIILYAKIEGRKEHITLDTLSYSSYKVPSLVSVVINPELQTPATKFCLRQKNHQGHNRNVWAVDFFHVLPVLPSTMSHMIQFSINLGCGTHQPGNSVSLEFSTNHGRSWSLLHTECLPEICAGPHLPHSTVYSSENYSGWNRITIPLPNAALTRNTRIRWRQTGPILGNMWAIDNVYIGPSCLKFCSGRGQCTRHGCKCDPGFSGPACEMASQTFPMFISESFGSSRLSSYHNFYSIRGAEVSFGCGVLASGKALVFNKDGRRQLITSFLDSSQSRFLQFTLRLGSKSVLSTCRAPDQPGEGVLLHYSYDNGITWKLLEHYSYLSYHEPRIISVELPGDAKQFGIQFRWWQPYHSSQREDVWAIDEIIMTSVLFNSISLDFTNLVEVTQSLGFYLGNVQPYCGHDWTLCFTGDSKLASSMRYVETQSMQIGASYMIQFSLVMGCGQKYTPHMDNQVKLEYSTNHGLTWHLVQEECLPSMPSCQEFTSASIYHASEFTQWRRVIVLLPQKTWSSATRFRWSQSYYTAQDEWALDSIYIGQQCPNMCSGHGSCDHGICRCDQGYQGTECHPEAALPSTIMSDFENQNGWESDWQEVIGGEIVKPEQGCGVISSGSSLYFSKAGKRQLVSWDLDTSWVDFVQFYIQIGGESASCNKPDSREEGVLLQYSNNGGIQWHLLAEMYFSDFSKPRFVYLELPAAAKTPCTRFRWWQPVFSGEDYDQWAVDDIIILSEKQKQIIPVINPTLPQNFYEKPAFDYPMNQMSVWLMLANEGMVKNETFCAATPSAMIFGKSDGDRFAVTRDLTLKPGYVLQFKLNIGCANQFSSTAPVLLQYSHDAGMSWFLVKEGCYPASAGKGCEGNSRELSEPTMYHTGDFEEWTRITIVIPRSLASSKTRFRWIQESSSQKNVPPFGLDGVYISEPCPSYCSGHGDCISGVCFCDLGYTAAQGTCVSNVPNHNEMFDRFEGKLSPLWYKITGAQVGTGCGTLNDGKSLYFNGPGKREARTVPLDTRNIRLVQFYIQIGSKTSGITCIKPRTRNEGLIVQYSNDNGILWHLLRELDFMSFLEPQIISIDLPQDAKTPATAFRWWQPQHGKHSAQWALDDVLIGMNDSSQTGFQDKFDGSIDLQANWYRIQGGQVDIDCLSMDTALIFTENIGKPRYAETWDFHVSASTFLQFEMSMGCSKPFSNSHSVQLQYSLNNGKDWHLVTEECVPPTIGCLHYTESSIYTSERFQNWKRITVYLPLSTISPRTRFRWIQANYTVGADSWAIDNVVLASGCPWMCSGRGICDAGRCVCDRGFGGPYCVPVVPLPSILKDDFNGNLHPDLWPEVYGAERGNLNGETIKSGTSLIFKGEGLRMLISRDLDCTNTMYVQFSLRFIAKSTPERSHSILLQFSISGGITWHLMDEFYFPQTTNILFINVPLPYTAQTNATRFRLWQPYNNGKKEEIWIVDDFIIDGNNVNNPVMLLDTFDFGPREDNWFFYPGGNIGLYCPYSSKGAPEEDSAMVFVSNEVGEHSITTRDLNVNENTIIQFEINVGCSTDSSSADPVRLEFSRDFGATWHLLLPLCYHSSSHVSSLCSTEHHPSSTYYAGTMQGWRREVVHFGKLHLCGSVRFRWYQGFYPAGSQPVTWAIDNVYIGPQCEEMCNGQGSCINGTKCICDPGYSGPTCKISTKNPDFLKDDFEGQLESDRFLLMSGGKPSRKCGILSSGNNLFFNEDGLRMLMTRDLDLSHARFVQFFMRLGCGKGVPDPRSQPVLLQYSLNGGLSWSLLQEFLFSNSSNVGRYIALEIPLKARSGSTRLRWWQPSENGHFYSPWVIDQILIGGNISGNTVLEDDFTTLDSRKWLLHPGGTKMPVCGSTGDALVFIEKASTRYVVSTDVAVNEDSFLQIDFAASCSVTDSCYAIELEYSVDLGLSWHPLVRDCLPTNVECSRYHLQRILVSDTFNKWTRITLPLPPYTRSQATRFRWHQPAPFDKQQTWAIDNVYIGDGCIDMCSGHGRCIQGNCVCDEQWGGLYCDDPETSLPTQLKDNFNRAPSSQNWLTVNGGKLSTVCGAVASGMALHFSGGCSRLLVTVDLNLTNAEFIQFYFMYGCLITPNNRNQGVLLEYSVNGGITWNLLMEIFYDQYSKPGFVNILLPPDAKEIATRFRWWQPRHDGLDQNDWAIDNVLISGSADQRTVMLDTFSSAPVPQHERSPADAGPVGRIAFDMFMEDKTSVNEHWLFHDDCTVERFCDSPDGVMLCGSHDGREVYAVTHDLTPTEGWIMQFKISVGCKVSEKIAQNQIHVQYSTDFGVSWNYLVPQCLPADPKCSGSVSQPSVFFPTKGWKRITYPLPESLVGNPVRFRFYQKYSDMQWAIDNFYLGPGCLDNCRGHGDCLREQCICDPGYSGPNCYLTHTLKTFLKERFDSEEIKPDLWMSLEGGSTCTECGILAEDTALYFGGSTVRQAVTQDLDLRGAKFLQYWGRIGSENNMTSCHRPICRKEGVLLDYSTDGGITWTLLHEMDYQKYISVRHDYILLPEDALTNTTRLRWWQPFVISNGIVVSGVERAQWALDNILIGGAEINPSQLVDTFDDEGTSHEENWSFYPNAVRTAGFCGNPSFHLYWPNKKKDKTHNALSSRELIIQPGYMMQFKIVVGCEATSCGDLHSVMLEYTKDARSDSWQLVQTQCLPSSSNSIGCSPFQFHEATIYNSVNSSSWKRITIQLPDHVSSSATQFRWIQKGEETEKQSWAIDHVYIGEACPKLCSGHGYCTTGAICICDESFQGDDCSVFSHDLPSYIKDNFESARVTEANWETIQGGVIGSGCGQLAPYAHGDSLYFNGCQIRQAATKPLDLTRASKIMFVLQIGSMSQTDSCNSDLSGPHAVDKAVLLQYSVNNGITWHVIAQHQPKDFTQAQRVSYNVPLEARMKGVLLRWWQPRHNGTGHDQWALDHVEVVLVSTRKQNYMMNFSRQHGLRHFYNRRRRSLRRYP
UniProt Q9Y6D0, sequence (Q9Y6D0 whole entry, looked up): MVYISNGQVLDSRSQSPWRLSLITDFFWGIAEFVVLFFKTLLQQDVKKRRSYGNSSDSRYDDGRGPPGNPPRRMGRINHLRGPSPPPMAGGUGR

With SEH1L isoform 1 (UniProt Q96EE3), the log2 fold change in assay [1] was 0.016 (inactive); in assay [2] it was 0.031 (inactive); in assay [3], -0.045 (inactive); in assay [4], -0.041 (inactive); in assay [5], -0.028 (inactive).
On to RPS6KA1 (UniProt Q15418), for which the log2 fold change is -0.073 (inactive) in assay [1]; -0.064 (inactive) in assay [2]; -0.045 (inactive) in assay [3]; 0.015 (inactive) in assay [4]; -0.047 (inactive) in assay [5].
As for RAB6D (UniProt Q53S08), the log2 fold change in assay [1] is -0.045 (inactive); in assay [2] it was 0.01 (inactive); in assay [3], 0.034 (inactive); in assay [4], -0.003 (inactive); in assay [5] it was -0.045 (inactive).
For RELN (UniProt P78509), the log2 fold change is 0.033 (inactive) in assay [1]; -0.007 (inactive) in assay [2]; 0.025 (inactive) in assay [3]; -0.089 (inactive) in assay [4]; -0.036 (inactive) in assay [5].
On the same counts, the results for RAI14 isoform 2 (UniProt Q9P0K7) are 0.002 (inactive), -0.052 (inactive), -0.02 (inactive), -0.041 (inactive) and -0.033 (inactive).
In the same order, the values of SDHC (UniProt Q99643) are -0.045 (inactive), -0.016 (inactive), 0.035 (inactive), -0.085 (inactive) and -0.09 (inactive).
Consider RLIM (UniProt Q9NVW2), for which the log2 fold change in assay [1] was 0.049 (inactive); in assay [2], 0.135 (inactive).
Regarding REL isoform 2 (UniProt Q04864), the log2 fold change was 0.017 (inactive) in assay [1]; 0 (inactive) in assay [2]; -0.003 (inactive) in assay [3]; 0.031 (inactive) in assay [4]; 0.03 (inactive) in assay [5].
RIOK3 (UniProt O14730): the log2 fold change in assay [1] is 0.002 (inactive); in assay [2] it was 0.052 (inactive); in assay [3], 0.053 (inactive); in assay [4], -0.007 (inactive); in assay [5], 0.016 (inactive).
In the same order, the values of SERINC3 (UniProt Q13530) are 0.109 (inactive), -0.016 (inactive), 0.028 (inactive), -0.056 (inactive) and -0.175 (inactive).
Regarding RASA3 (UniProt Q14644), the log2 fold change was -0.066 (inactive) in assay [1]; 0.149 (inactive) in assay [2]; 0.078 (inactive) in assay [3]; 0.078 (inactive) in assay [4]; 0.047 (inactive) in assay [5].
As to RNF168 (UniProt Q8IYW5), the log2 fold change was -0.008 (inactive) in assay [1]; -0.052 (inactive) in assay [2]; 0.017 (inactive) in assay [3]; 0.061 (inactive) in assay [4]; -0.068 (inactive) in assay [5].
In the case of RPL28 (UniProt P46779), the log2 fold change is 0.042 (inactive) in assay [1]; -0.02 (inactive) in assay [2]; 0.001 (inactive) in assay [3]; -0.008 (inactive) in assay [4]; 0.041 (inactive) in assay [5].
For RPS29 (UniProt P62273), the log2 fold change in assay [1] was 0.047 (inactive); in assay [2], -0.055 (inactive); in assay [3] it was -0.071 (inactive); in assay [4], 0.328 (inactive); in assay [5] it was 0.398 (inactive).
As to RBBP7 isoform 2 (UniProt Q16576), the log2 fold change is -0.012 (inactive) in assay [1]; -0.009 (inactive) in assay [2]; -0.03 (inactive) in assay [3]; -0.01 (inactive) in assay [4]; -0.033 (inactive) in assay [5].
On the same counts, the results for SEC24D isoform 2 (UniProt O94855) are -0.003 (inactive), 0.006 (inactive), -0.016 (inactive), 0.033 (inactive) and 0.009 (inactive).
In the same order, the values of RIOK2 (UniProt Q9BVS4) are 0.002 (inactive), -0.018 (inactive), 0.009 (inactive), -0.023 (inactive) and -0.022 (inactive).
As to RALA (UniProt P11233), the log2 fold change in assay [1] was -0.013 (inactive); in assay [2], 0.071 (inactive); in assay [3], -0.008 (inactive); in assay [4], -0.004 (inactive); in assay [5], -0.225 (inactive).
In the same order, the values of SELENOK (UniProt Q9Y6D0) are 0.061 (inactive), -0.074 (inactive), -0.05 (inactive), -0.181 (inactive) and -0.311 (inactive).
With RAPGEF2, A0A2R8YGD3, the log2 fold change was -0.043 (inactive) in assay [1]; 0.021 (inactive) in assay [2]; -0.046 (inactive) in assay [3]; -0.003 (inactive) in assay [4]; -0.32 (active) in assay [5].
In the same order, the values of SAR1B (UniProt Q9Y6B6) are -0.006 (inactive), -0.007 (inactive), -0.01 (inactive), -0.068 (inactive) and 0.052 (inactive).
In the same order, the values of RDH10 (UniProt Q8IZV5) are 0.147 (inactive), 0.018 (inactive), 0.006 (inactive), -0.051 (inactive) and -0.06 (inactive).
On the same counts, the results for SCD (UniProt O00767) are -0.016 (inactive), -0.007 (inactive), 0.103 (inactive), -0.179 (inactive) and -0.184 (inactive).
For RBBP7 (UniProt Q16576), the log2 fold change in assay [1] was -0.029 (inactive); in assay [2], 0.013 (inactive); in assay [3] it was 0.009 (inactive); in assay [4] it was -0.042 (inactive).
Take RAD54L2 (UniProt Q9Y4B4): the log2 fold change is 0.139 (inactive) in assay [1]; 0.144 (inactive) in assay [2]; 0.029 (inactive) in assay [3]; -0.131 (inactive) in assay [4]; 0.147 (inactive) in assay [5].
